Measurements from PubChem BioAssay AID1347426 (Functional Genomics Laboratory (NCATS/FGL), 2020).
Among all 31,000 sequences or so, about 1,400 (4.5%) were called active.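 The calls were made as follows: active = median seed-adjusted z-score above 1 or below -1; inactive = the rest.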 Shown is part of a subset that was picked to be rich in actives.

Assay: Novel Modifiers of Survival Motor Neuron (SMN) Protein: Gene Identification via Genome-wide siRNA Screen;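 also: luminescence tracks full-length SMN protein made from the SMN2 reporter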
Conditions: HEK293T SMN2-luciferase reporter, siRNA knockdown, 72 h; actives lie on both sides
Method in brief: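 HEK293T cells stably carrying an SMN2 promoter/splicing cassette–luciferase reporter were reverse-transfected with 1 pmol siRNA per well (druggable-genome library, 3 siRNAs per gene) and grown 72 h at 37 °C. Luminescence, normalized to negative-control siRNA and log10-transformed, was scored as MAD.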

| Sequence | median seed-adjusted z-score |
| --- | --- |
| CAGUGAAGGUGAAAUUCGATT against UCHL5 | -0.358 (inactive) |
| CCUAAAUGAUCGCAAAGUATT against PABPC1 | -0.126 (inactive) |
| AAUCAGAUUCUCAACCUAATT against KRT10 | 0.493 (inactive) |
| CAUGAUAUCUGGACCCAAATT against SSX3 | 0 (inactive) |
| GGAUCUUGAAUUCAACUAUTT against TLR8 | 0 (inactive) |
| GUAACUUCCUAUUCACCAATT against EPAS1 | -0.166 (inactive) |
| GCACGUCACUGUGGUUGUATT against THNSL2 | 0 (inactive) |
| AGACCGAACUGGUUUCGCUTT against CDKN2C | -0.0789 (inactive) |
| UCGUGGACCUGGUCUGUUATT against OGDHL | -0.0878 (inactive) |
| GCUCCAUCAUCGUUGCAUUTT against SYPL2 | 0.233 (inactive) |
| GUAGGAUUGUUUAGUGUAATT against CACNA1D | -0.0856 (inactive) |
| GGGCUUUAAAUAUGAGAUUTT against GRID1 | 0.66 (inactive) |
| GAGUCAACCCAUACAUUAATT against PLS1 | -0.0715 (inactive) |
| CGGAGGUGACUGACAGAUATT against CAMKV | -0.193 (inactive) |
| AGAACUCACCUCCUGAUUATT against YY1 | 1.94 (active) |
| AGACCUCCUACGACAUUAATT against BOC | -0.0192 (inactive) |
| AGCUCACGCUGUGCAUGUGTT against TREX2 | -0.918 (inactive) |
| GCUCAGCUCUGGUACUUUATT against GTF2H4 | -0.261 (inactive) |
| GGAGUUUCCCAUCAAACGATT against PADI4 | 0.417 (inactive) |
| GGAUCGAGUUUGAUAACGATT against ITGA6 | -0.224 (inactive) |
| GCAGCUGAGUUCUACAAGATT against RAG1 | -1.35 (active) |
| GAAUAGAUUUCAGUAGUAUTT against DDI2 | 1.27 (active) |

| Sequence | median seed-adjusted z-score |
| --- | --- |
| ACGCAACCCUCAACAGCUCTT against UTS2R | 0.0819 (inactive) |
| ACUUCAACAUGACCAAAAATT against PPARD | 0.0283 (inactive) |
| GAAUGGAGGUCAACUAUAUTT against UBE2E2 | -1.77 (active) |
| CAGUCUACAGCUUCAACAATT against ZNF207 | -3.1 (active) |
| GCCUCUACCUCUUCGAAAATT against CLEC11A | -1.1 (active) |
| CAAAGAACCUAUCCGCUUATT against GGA2 | -0.142 (inactive) |
| GGAACUUCCUGAGAACAUUTT against MAP3K8 | -0.533 (inactive) |
| GAGAUAACAUCAGUAGAAATT against FGF10 | 0 (inactive) |
| GCAAAGCCCUGUCAAACAATT against NPM2 | 0.215 (inactive) |
| CAAGGAGUUUUACCCAGUATT against CYP4Z1 | -0.139 (inactive) |
| GCACUCCCAAGAUUGAUAATT against RBPJ | -0.452 (inactive) |
| AGAUGGUCCAAGAUCCAGATT against CHRM4 | -0.856 (inactive) |
| CACAAUGAGUUAACUGAUATT against LILRB4 | -0.104 (inactive) |
| CGGGAACUAUCCAAACAAUTT against DMBT1 | -0.131 (inactive) |
| GGAACUUGGUUGUAGAGCUTT against SVIL | 0.0852 (inactive) |
| GGAUCAGUAAUAUACCACATT against MTFMT | -0.0119 (inactive) |
| GCAUGUCCCGAAAACAAGATT against KLF7 | 0.393 (inactive) |
| GCAGGAUGAUCUCAAGUAUTT against MOBKL2B | -0.613 (inactive) |
| GCAUUUUGCAUAUCCACCATT against TRMT12 | 0.352 (inactive) |
| CGAUGUCAGUAGGAACCUUTT against PSMC1 | -2.23 (active) |
| GCUUGACCCUUAGACGGAATT against LILRB3 | 0.0304 (inactive) |
| GAACUUAUAAGUGCAGCAATT against ZNF547 | 0.099 (inactive) |

| Sequence | median seed-adjusted z-score |
| --- | --- |
| CUUCCUUCGUCUUCACCUATT against FOS | 0.343 (inactive) |
| GCAAGGCUUUUGACGUAGATT against MAP3K6 | 0 (inactive) |
| CGACCCUUGAAGUUCAAUATT against EFTUD2 | -1.25 (active) |
| GCCGUUUCAUGUUUGUCUATT against TRPV1 | -0.12 (inactive) |
| CCAGCUCCACGAAAAAGAATT against ZNF395 | -0.0986 (inactive) |
| GGGAGACGAUUGUUCAUCATT against XPA | 2.03 (active) |
| GCUCCAAAUUGGUUGUAUUTT against PRKAG1 | 0.431 (inactive) |
| CUCCCUCACCAAAACAAAATT against DUSP26 | 0.204 (inactive) |
| GAGUCGCUUUAGCUCCGAATT against XPNPEP2 | -0.158 (inactive) |
| GGAUGAGAACAUUAAAACATT against COQ3 | 0.426 (inactive) |
| CCAAGGUUUUGGAUAGCAATT against RHBDL2 | 0.0701 (inactive) |
| GCAUUCAUCACUUCGAAAATT against BNC2 | -0.0556 (inactive) |
| CCAAGACGAUGAGAGUAUATT against UGCGL2 | -0.456 (inactive) |
| GAACCGACAAAAGUAGAUATT against RARB | 0.409 (inactive) |
| CGAUAUGAUUGGCCAGAGATT against GIPC3 | -0.27 (inactive) |
| CCGCCUUUCAAGAACGUAATT against IARS | -0.198 (inactive) |
| CCACCUACAGAGUGUCCUATT against EMID2 | 0.0465 (inactive) |
| GGAGACUAGUGGUGGGAUATT against CCL16 | -0.308 (inactive) |
| GGAGGGAUAUGUUCCACGUTT against TP53BP2 | 0.157 (inactive) |
| GCAUAAUAAGGGUAGGGAUTT against DDX53 | -0.136 (inactive) |
| CGGUGACCAUAGUACAACATT against FOXK2 | -0.348 (inactive) |
| CAAGCUACGUAGAGAUCUATT against KIFC1 | 0.0417 (inactive) |

| Sequence | median seed-adjusted z-score |
| --- | --- |
| GAGUCACAGUUGAAGAUCUTT against GOT2 | 0.205 (inactive) |
| ACUUUGCUCCUACUAUUCATT against NEGR1 | 0.194 (inactive) |
| GCAAGACCUAUGAAACGAUTT against CADPS | 0.551 (inactive) |
| ACAUCUAUUUGUGACCUUATT against NHLH2 | 0 (inactive) |
| GAGUCACAAUUGAUCCGGATT against TOP2A | -0.187 (inactive) |
| GAAACAUCCGUGAAAGAGATT against RABL4 | -0.154 (inactive) |
| CGAAGUUCAAGUAUAGGUATT against RAG1 | -1.35 (active) |
| CAAGUUCUCUUAUCCACCATT against PPP1R15A | 0.539 (inactive) |
| GGACCCAAAUUCAGAAGAATT against ANKRA2 | 1.26 (active) |
| GCUAUUUGGUUAUCCUUAUTT against ATP6V0A1 | 0.103 (inactive) |
| GGAGUUCCAAUGGAAGUUATT against PSMD14 | 0.375 (inactive) |
| CAUUCACUGAGGCGACAGATT against ABCA9 | -0.139 (inactive) |
| GGUCCGUGACGAGAAGUUATT against RAB4A | 0.0022 (inactive) |
| GCCUGGAACUCGUUAGCAATT against TRMT11 | -0.707 (inactive) |
| ACGCAGAUUUCUACAGAAATT against COX6C | -0.0449 (inactive) |
| CCUUUACUACGUGUGCACATT against POLR2I | -3.27 (active) |
| GGACAUUUGCAUACUCCUATT against PPP1R14D | 0 (inactive) |
| GGAGGUCAUUAAAACACCATT against HADH | 1.11 (active) |
| GCAGUACUCUGCUACCUGATT against IL22RA1 | -1.14 (active) |
| GGAUAACACUAAGUUUAGATT against SFRS1 | -1.66 (active) |
| ACAACAUCAUGAUCCGAGATT against PIK3CD | 0.00831 (inactive) |
| CUACGACGGUGAUAUUGGATT against HDAC2 | -1.27 (active) |

| Sequence | median seed-adjusted z-score |
| --- | --- |
| CAUCAACUAUAUCACAGUATT against ATP13A5 | 0.241 (inactive) |
| GGAUGUGGUUUAUUAUACATT against SLC16A9 | 0.125 (inactive) |
| GGAAGAAUUCAAUACGGCATT against FOXJ2 | -0.627 (inactive) |
| GGACCUUGGAUUAUCUGAATT against YME1L1 | 0.131 (inactive) |
| CCGAUUCGGUCACCAAGUATT against MYO1F | 0.103 (inactive) |
| GAGAAGAACUCGUACCUCUTT against ZNF783 | 0.284 (inactive) |
| CGGCCUAACUUUCAAGACATT against SDK2 | 0.908 (inactive) |
| CGCAGGUUCUACCAGAUGATT against HS3ST6 | 0 (inactive) |
| CGGUUACGAUAAUGCGUUATT against ENPP5 | -0.0499 (inactive) |
| GGCCCGAGCUGAUUGACUATT against ACTN1 | 0 (inactive) |
| CCGUCUAUAUGGAGUCUUUTT against ROR1 | -0.0044 (inactive) |
| CCUUCACUAUUGCCCGCAATT against ABCD1 | 0 (inactive) |
| CUGCAAGACUUGGAGCUAATT against HDLBP | -1.18 (active) |
| CACUUGAUCUCUUAACCAUTT against 10-Sep | 0.571 (inactive) |
| GAGGUGAUCUUAGACCUGATT against QSOX2 | 0.498 (inactive) |
| CCUUCUAUCAUGUAAGCUATT against IL1A | 1.12 (active) |
| CUAUAAAUGUAAACGAUGUTT against ZNF442 | 1.06 (active) |
| CAAUGGAACUUUAGAUUAUTT against PCDHA11 | 0.582 (inactive) |
| GGUAUAAACGCGUCCAGCATT against MAFB | 0.674 (inactive) |
| UCGUGUUCCUAGUCAUCUATT against TCIRG1 | 0.123 (inactive) |
